13 molecules from PubChem BioAssay (NCATS) can be followed below.

Experiment [1] addresses Mitogen-activated protein kinase 10 (Mus musculus) (UniProt Q61831). The experiment is described as follows: JNK3 AlphaScreen Assay (AID 530; active = well fitted curve in either direction with a large enough effect, not every such curve was filed as active;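 also: kinase came from lysate of stimulated human HepG2 cells; signal reports phosphorylation of biotinylated GST-cJun 1-79 at Ser73 with 10 µM ATP; series mostly up to about 57 µM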). The method in brief: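 HepG2 lysate (IL-1b/TNFa pre-activated) + biotin-GST-cJun 1-79 + anti-pSer73 cJun; cpd titration, 15 min RT; ATP 10 uM start; Tris pH 7.6, MgCl2, DTT, vanadate; beads in EDTA buffer; AlphaScreen.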
For orientation: Alpha assays give light when donor and acceptor beads are brought close together.

Experiment [2] addresses Cytochrome P450 3A4 (Homo sapiens) (UniProt P08684). The experiment is described as follows: qHTS Assay for Activators of Cytochrome P450 3A4 (AID 885). Also: nearly all actives have a fitted effect of over 65% in size. The method in brief:
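Human CYP3A4 dealkylates Luciferin-PPXE to luciferin, which luciferase detection converts to light. Substrate was at its KM (25uM), buffer 200mM KPO4, reaction 60 min at RT.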
A general note: Quantitative high-throughput screening tests each substance at several concentrations.

In experiment [3] the target is Lethal(3)malignant brain tumor-like protein 1 (Homo sapiens) (UniProt Q9Y468). The experiment is described as follows: qHTS Assay for the Inhibitors of L3MBTL1: Hit Validation (AID 540279). Also: potency is read from the fitted curve at half-maximal effect; nearly all actives have a fitted effect of over 70% in size. Particulars: L3MBTL1 methyl-lysine binding inhibition, biochemical qHTS. The method in brief:
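L3MBTL1 (50 nM final) preformed 30 min with biotinylated H3(1-15)K9me1 peptide (75 nM), then compound 30 min at room temperature. Streptavidin donor and nickel chelate acceptor AlphaScreen beads (10 ug/mL each final) added for 30 min before read.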

Experiment [4] has as its target DNA polymerase iota (Homo sapiens) (UniProt Q9UNA4). Put plainly: qHTS for Inhibitors of Polymerase Iota: Confirmatory Assay for Cherry-picked Compounds (AID 720496). Also: potency is read from the fitted curve at half-maximal effect. Particulars: Pol iota primer extension, TAMRA/BHQ fluorescence. The method in brief: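 Enzyme (10 nM Pol iota) and compound sit together for 15 min at room temperature. Adding annealed primer/TAMRA-reporter/BHQ-2-template substrate, 50 nM final, starts the reaction, which is followed by fluorescence over 10 min.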

Experiment [5] deals with Flap endonuclease 1 (Homo sapiens) (UniProt P39748). The experiment is described as follows: qHTS Assay for the Inhibitors of FEN1: Confirmatory Assay for Cherry-picked Compounds (AID 720498). Also: potency is read from the fitted curve at half-maximal effect; nearly all actives have a fitted effect of over 60% in size. Particulars: FEN1 flap cleavage, TAMRA/BHQ2 fluorogenic DNA substrate. The method in brief:
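Human FEN1 (10 nM reagent) was preincubated with compounds for 15 min at room temperature, then 50 nM final double-flap DNA substrate (5'-TAMRA flap, BHQ-2 quencher strand) was added. Fluorescence (ex 525/em 598 nm) was read at 0 and 15 min.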

In experiment [6] the target is DNA dC->dU-editing enzyme APOBEC-3G (Homo sapiens) (UniProt Q9HC16). Put plainly: qHTS for inhibitors of Vif-A3G interactions: Validation (AID 588379). The method in brief:
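Yellow fluorescence (Ex 488, Em 500-530) of Vif-coexpressing HeLa A3G-eYFP cells, scanned by Acumen cytometer, reports blocked A3G degradation. Cells plated at 700/well overnight at 37 deg C before compound addition, then a further overnight compound incubation at 37 deg C.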

In experiment [7] the target is Cytochrome P450 3A4 (Homo sapiens) (UniProt P08684). Put plainly: qHTS Assay for Inhibitors and Substrates of Cytochrome P450 3A4 (AID 884). Also: nearly all actives have a fitted effect of over 50% in size. Also: potency is read from the fitted curve at half-maximal effect. The method in brief:
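Luminescent readout of luciferin produced by CYP3A4 (20 nM) dealkylation of Luciferin-PPXE, 25 uM (its KM). NADPH-driven reaction ran 60 min at RT after 10 min compound preincubation; data scaled to 57 uM ketoconazole as 100% inhibition.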

Records with an inconclusive call do not appear. The list shows a part of the results. A call without a number means that no potency is given here. Activity calls are given as the source filed them. Unless noted, calls follow the shape of the dose curve; as a rule, active = well fitted curve in the direction sought with a large enough effect; inconclusive = small, poorly fitted or top-dose-only effect, or another doubt; inactive = no such curve, though single readings can be large; an effect the other way counts as inactive or inconclusive.

Cytochrome P450 3A4 (Homo sapiens), sequence (P08684 whole entry, looked up): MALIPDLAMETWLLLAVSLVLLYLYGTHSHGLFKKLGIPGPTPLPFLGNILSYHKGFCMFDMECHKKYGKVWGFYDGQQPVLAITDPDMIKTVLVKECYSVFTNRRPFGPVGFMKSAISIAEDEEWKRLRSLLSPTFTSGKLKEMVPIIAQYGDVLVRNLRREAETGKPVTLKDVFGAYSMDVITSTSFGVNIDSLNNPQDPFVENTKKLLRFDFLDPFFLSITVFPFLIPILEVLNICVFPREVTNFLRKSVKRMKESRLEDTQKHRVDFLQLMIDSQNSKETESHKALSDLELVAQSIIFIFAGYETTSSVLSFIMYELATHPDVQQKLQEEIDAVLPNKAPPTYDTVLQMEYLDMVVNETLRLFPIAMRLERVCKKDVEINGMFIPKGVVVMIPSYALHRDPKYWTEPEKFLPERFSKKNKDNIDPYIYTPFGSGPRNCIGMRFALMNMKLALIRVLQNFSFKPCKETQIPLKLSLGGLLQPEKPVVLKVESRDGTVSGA
DNA dC->dU-editing enzyme APOBEC-3G (Homo sapiens), sequence (Q9HC16 whole entry, looked up): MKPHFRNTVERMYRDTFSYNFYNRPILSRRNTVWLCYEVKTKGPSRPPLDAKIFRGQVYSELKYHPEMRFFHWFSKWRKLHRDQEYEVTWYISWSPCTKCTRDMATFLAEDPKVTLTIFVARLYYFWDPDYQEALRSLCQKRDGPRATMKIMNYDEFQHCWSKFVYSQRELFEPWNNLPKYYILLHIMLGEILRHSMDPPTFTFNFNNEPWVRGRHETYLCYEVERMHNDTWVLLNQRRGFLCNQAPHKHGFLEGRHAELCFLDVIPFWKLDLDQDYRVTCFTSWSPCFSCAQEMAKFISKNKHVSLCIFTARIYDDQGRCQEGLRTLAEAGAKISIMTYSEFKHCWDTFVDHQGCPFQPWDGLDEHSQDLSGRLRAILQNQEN
Flap endonuclease 1 (Homo sapiens), sequence (P39748 whole entry, looked up): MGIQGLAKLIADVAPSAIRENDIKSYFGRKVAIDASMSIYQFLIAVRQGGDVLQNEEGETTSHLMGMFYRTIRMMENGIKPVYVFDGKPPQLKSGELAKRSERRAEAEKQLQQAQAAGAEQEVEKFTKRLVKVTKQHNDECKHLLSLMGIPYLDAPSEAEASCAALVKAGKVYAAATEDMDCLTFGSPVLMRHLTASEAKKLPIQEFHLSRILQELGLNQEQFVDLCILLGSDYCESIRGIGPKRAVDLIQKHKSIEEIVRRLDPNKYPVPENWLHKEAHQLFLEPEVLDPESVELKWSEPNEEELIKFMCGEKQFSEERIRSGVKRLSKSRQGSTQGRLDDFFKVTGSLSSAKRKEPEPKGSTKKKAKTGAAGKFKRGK
DNA polymerase iota (Homo sapiens), sequence (Q9UNA4 whole entry, looked up): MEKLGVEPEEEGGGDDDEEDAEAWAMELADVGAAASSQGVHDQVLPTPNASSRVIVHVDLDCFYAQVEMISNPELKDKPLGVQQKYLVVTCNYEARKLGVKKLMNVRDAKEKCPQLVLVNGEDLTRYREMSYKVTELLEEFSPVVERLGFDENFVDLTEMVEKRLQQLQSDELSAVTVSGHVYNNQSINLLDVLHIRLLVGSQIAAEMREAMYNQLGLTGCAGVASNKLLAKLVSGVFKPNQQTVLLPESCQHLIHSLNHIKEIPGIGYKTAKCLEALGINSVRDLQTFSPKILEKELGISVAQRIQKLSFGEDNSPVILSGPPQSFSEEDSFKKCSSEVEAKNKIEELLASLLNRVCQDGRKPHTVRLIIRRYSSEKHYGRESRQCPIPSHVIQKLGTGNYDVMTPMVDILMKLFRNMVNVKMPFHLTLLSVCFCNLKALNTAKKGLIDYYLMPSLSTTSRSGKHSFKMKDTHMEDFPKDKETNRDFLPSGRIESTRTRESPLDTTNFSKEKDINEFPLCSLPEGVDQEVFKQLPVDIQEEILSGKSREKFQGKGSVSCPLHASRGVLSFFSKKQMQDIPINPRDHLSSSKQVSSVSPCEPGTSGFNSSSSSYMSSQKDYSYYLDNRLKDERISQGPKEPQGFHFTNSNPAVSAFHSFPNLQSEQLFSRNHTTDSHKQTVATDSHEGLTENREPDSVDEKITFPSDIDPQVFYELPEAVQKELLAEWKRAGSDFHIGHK
Lethal(3)malignant brain tumor-like protein 1 (Homo sapiens), sequence (Q9Y468 whole entry, looked up): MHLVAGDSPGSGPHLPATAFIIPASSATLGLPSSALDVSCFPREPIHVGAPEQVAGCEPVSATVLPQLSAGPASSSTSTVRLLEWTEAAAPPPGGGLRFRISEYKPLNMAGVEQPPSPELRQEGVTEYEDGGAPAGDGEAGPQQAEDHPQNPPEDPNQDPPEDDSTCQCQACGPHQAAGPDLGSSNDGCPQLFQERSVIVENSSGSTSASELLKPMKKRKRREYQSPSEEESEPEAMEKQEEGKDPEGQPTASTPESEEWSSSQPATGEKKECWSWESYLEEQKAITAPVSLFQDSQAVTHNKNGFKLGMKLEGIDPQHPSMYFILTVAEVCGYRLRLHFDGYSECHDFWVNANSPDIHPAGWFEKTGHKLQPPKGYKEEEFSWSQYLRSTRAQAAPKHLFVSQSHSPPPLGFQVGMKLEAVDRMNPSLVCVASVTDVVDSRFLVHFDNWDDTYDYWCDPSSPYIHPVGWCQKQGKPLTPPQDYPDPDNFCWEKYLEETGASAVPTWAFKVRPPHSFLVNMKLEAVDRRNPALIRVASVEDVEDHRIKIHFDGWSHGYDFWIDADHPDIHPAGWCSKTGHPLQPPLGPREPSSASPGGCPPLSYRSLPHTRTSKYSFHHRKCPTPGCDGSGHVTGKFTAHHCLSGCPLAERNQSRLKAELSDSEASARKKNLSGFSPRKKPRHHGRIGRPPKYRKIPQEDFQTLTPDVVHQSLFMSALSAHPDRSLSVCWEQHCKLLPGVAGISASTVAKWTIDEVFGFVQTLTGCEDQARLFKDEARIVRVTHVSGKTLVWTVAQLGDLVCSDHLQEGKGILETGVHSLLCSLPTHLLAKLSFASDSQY

Turning to `CNC(=O)C1(C)C=CC2(CCCCC2)N1C(C)=O` (stereo unspecified), the result in experiment [1] was inactive. For the same molecule, the Potency entry in experiment [2] is “inactive”.

As for `CCCCNC(=O)C(c1ccc(OCC(=O)OC)c(C(=O)OC)c1)N(CCOC)C(=O)CCCCCN1C(=O)NC(c2ccc(-c3ccccc3)cc2)C(C(=O)OCc2ccccc2)=C1C` (stereo unspecified), in experiment [1], the molecule was called inactive. For the same molecule, in experiment [2], the Potency result is “inactive”.

On to `COCCNC(=O)Nc1ccc2nc(-c3ccco3)c(-c3ccco3)nc2c1`, for which the results for the Potency in experiment [3], in experiment [4] and in experiment [5] were 1.89 µM (active), 7.52 µM (active) and 19 µM (active), respectively.

As for `COC(=O)[C@@]1(C)C=C[C@@H](Cc2ccccc2)N1C(C)=O`, the call in experiment [1] was inactive. The Potency result in experiment [2] is “inactive”.

On to `COC(=O)CNC(=O)[C@@]1(C)C=C[C@@H](Cc2ccccc2)N1C(C)=O`, for which the molecule was classed as inactive in experiment [1]. For the same molecule, the Potency entry in experiment [2] is “inactive”.

On to `C=C[C@@H]1CN2CC[C@@H]1C[C@@H]2[C@@H](O)c1ccnc2ccc(OC)cc12`, for which the Potency result in experiment [6] was “inactive”.

Consider `COc1ccccc1-c1oc2ccccc2c(=O)c1O`, for which the Potency in experiment [7] is 25.1 µM (active). In addition, the Potency entry in experiment [2] and in experiment [6] was “inactive” throughout.

For `CC(=O)[C@@H]1[C@H]2[C@H](C(=O)[C@H]3OC[C@@H]2O3)[C@H]2C=Cc3ccccc3N21`, the Potency entry in experiment [2] and in experiment [6] was “inactive” each time.

Take `Clc1ccc2nc(-c3ccccc3)[nH]c2c1`: the Potency in experiment [7] was 12.6 µM (active). In addition, the Potency entry in experiment [2] and in experiment [6] was “inactive” in each case.

As to `Cc1cccc(-c2cc(=O)c3cc(Br)ccc3o2)c1`, the Potency in experiment [7] is 12.6 µM (active). Further, the Potency result in experiment [2] and in experiment [6] was “inactive” each time.

As to `CC(=O)Nc1ccc(-c2nc3ccc(Cl)cc3[nH]2)cc1`, the Potency entry in experiment [7] and in experiment [6] was “inactive” throughout.

With `Cc1ccc(CC(Cc2nc3ccccc3[nH]2)c2nc3ccccc3[nH]2)cc1` (stereo unspecified), the Potency in experiment [7] was 1.26 µM (active). The Potency result in experiment [2] and in experiment [6] was “inactive” throughout.

As for `CC(=O)OC1CCC2(C)C3CCC4(C)C(CC5CCCCC54C(C)=O)C3CC(=O)[C@@]2(O)C1` (stereo partly specified), the Potency in experiment [7] was 10 µM (active). For the same molecule, the Potency result in experiment [2] and in experiment [6] was “inactive” throughout.
